In PubChem BioAssay (NCATS):
Inconclusive results are not listed. Unless noted, the call rests on the fitted dose curve; in most records, active means well fitted curve in either direction with a large enough effect (not every such curve was filed as active); inconclusive means small, poorly fitted or top-dose-only effect, or another doubt; inactive means flat fitted curve, though single readings scatter.

Key:
[1] = AP1 Signaling Pathway (AID 357); conditions: ME-180 AP-1-bla reporter, EGF-induced, beta-lactamase ratio, 5 h; at 17.2 µM (top of the series) unless noted;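 further: ME-180 reporter cells stimulated with EGF at its EC50 level; on the % scale 0 is the no-effect control and ±100 the full control effect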
Outline: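 In this screen, ME-180 cells in Opti-MEM with 0.5% dialyzed FBS received EC50 EGF and compound titrations for 5 h. AP-1 reporter beta-lactamase was detected via CCF4 ratio, giving AC50 for positive and negative modulators.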

[2] = NFAT Signaling Pathway (AID 444); conditions: Jurkat NFAT-bla M1, carbachol, beta-lactamase ratio, 5 h; at 17.2 µM (top of the series) unless noted;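 further: carbachol stimulus at about its EC50 of 1 µM final; on the % scale 0 is the no-effect control and ±100 the full control effect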
Outline: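 Jurkat cells with NFAT-driven β-lactamase reporter and co-expressed M1 receptor, stimulated with carbachol (final 1 uM, ~EC50), compound titration, 5 h at 37 °C. CCF4 loaded 1 h at RT; 460/530 nm ratio gave %activity and AC50.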

[3] = Stat Signaling Pathway (AID 446); conditions: ME-180 SIE beta-lactamase reporter, IL-6 stimulated, 5 h; at 17.2 µM (top of the series) unless noted;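 further: ME-180 cervical cancer cells given 40 pM IL-6 alongside compound; SIE-controlled beta-lactamase reporter measured as 460/530 nm FRET emission ratio; on the % scale 0 is the no-effect control and ±100 the full control effect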
Outline: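 Screening format detects activators and inhibitors alike: ME-180 SIE-bla cells stimulated at 40 pM IL-6 for 5 hrs with compound, then dual-emission beta-lactamase read at 405 nm excitation.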

[4] = molecular target: Glucocorticoid receptor (Homo sapiens) (UniProt P04150); experiment: GR-GFP Redistribution (AID 450;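 active means compounds whose dose series gives a full or clear partial fitted curve of increased nuclear translocation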; further: potency means the concentration at half of the fitted maximal effect)
Glucocorticoid receptor (Homo sapiens), sequence (P04150 whole entry, looked up): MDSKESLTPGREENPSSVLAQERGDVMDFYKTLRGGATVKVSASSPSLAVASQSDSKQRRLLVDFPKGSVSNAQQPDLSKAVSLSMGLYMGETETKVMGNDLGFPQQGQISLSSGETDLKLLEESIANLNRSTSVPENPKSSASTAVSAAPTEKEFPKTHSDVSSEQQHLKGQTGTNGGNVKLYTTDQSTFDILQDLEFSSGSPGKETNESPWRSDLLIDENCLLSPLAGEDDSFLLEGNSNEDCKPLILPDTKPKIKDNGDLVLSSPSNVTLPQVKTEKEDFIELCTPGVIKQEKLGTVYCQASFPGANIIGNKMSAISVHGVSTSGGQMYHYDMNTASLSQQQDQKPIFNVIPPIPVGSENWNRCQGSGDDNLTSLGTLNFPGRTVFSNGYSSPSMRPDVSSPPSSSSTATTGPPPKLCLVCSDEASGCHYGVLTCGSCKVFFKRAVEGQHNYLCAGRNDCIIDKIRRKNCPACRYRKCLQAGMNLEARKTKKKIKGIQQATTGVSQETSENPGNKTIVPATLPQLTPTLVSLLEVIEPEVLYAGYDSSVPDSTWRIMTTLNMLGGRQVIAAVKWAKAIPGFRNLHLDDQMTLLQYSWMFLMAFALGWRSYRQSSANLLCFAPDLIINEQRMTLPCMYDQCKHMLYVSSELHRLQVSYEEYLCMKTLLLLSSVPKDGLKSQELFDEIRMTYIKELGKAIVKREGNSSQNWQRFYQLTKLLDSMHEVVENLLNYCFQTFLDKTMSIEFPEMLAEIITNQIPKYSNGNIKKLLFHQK

CNC(=O)CCn1nc(-c2ccccc2)c2ccccc2c1=O
inactive: activity change, negative = inhibition [1] 5.34% | activity change, negative = inhibition [2] -2.43% | activity, negative = inhibition [3] 1.15% | Potency [4] > 20.6 µM

Cn1c(=O)n(Cc2ccccc2)c(=O)c2c1nc(NCC1CCCO1)n2Cc1ccccc1 (stereo not given)
inactive: activity change, negative = inhibition [1] -28.9% | activity change, negative = inhibition [2] -16.1% | activity, negative = inhibition [3] -15.3% | Potency [4] > 20.6 µM

COC(=O)c1cc(Br)c(=O)n(Cc2ccco2)c1
inactive: activity change, negative = inhibition [1] 10.7% | activity change, negative = inhibition [2] -14.5% | activity, negative = inhibition [3] -3.41% | Potency [4] > 20.6 µM

Nc1nnnn1/N=C/c1ccccn1
inactive: activity change, negative = inhibition [1] -1.28% | activity change, negative = inhibition [2] -4.47% | activity, negative = inhibition [3] -2.26% | Potency [4] > 20.6 µM

N#CCCSc1nc(N2CCOCC2)c2c(c1C#N)CCCC2
inactive: activity change, negative = inhibition [1] -2.29% | activity change, negative = inhibition [2] 13.2% | activity, negative = inhibition [3] -12.4% | Potency [4] > 20.6 µM

CCC(CC)n1[nH]c(=O)cc1N
inactive: activity change, negative = inhibition [1] -9.54% | activity change, negative = inhibition [2] 14.2% | activity, negative = inhibition [3] 2.51% | Potency [4] > 20.6 µM

CCN(CC)CCN1C(=O)C(=O)/C(=C(/O)c2ccc(C)cc2)C1c1cccnc1 (stereo not given)
inactive: activity change, negative = inhibition [1] 4.64% | activity change, negative = inhibition [2] -5.95% | activity, negative = inhibition [3] 7.25% | Potency [4] > 20.6 µM

COc1cc(-n2c3nc4ccccc4nc3c3c(=O)n(Cc4ccco4)cnc32)cc(OC)c1OC
inactive: activity change, negative = inhibition [1] -7.36% | activity change, negative = inhibition [2] -5.5% | activity, negative = inhibition [3] 3.4% | Potency [4] > 20.6 µM

CCOC(=O)CSc1nc(N2CCOCC2)c2c(c1C#N)CC(C)(C)N(C)C2
inactive: activity change, negative = inhibition [1] -8.24% | activity change, negative = inhibition [2] -17.7% | activity, negative = inhibition [3] 1.11% | Potency [4] > 20.6 µM

Cc1c(Cl)c(C(F)(F)F)nn1CC(=O)N1CCSCC1
inactive: activity change, negative = inhibition [1] 9.46% | activity change, negative = inhibition [2] 0.195% | activity, negative = inhibition [3] 5.37% | Potency [4] > 20.6 µM

Cc1ccc(C(=O)NCCCNCCCNC(=O)c2ccc(C)nc2)cn1
inactive: activity change, negative = inhibition [1] 8.18% | activity change, negative = inhibition [2] -5.81% | activity, negative = inhibition [3] 5.34% | Potency [4] > 20.6 µM

Cc1c(NC(=O)c2ccc(=O)oc2)c(=O)n(-c2ccccc2)n1C
inactive: activity change, negative = inhibition [1] 10.3% | activity change, negative = inhibition [2] -22.5% | activity, negative = inhibition [3] 2.43% | Potency [4] > 20.6 µM

COCC(C)Nc1ncnc2c1cnn2-c1ccc(Cl)cc1 (stereo not given)
inactive: activity change, negative = inhibition [1] -23.7% | activity change, negative = inhibition [2] -6.38% | activity, negative = inhibition [3] -3.72% | Potency [4] > 20.6 µM

Cc1csc(SCCn2c(Br)nc3c2c(=O)[nH]c(=O)n3C)n1
inactive: activity change, negative = inhibition [1] 1.52% | activity change, negative = inhibition [2] 4.32% | activity, negative = inhibition [3] 1.99% | Potency [4] > 20.6 µM

CC(NC(=O)Nc1cccnc1)(C(F)(F)F)C(F)(F)F
inactive: activity change, negative = inhibition [1] -12.1% | activity change, negative = inhibition [2] -11.5% | activity, negative = inhibition [3] -3.14% | Potency [4] > 20.6 µM

Cc1cc(C)nc(N(C#N)CC(=O)N(c2ccccc2)C(C)C)n1
inactive: activity change, negative = inhibition [1] -11% | activity change, negative = inhibition [2] 4.64% | activity, negative = inhibition [3] 7.49% | Potency [4] > 20.6 µM

COc1ccc2c(c1)[nH]c1c(=O)n(CCN(C)C)cnc12
inactive: activity change, negative = inhibition [1] 10.5% | activity change, negative = inhibition [2] 15.2% | activity, negative = inhibition [3] 8.04% | Potency [4] > 20.6 µM

CC(NC(=O)OCc1ccccc1)C(=O)OCN1C(=O)c2ccccc2C1=O (stereo not given)
inactive: activity change, negative = inhibition [1] -1.4% | activity change, negative = inhibition [2] -16.6% | activity, negative = inhibition [3] 13.6% | Potency [4] > 20.6 µM

O=C(CSc1nc2ccccc2s1)Nn1cnnc1
inactive: activity change, negative = inhibition [1] 3.59% | activity change, negative = inhibition [2] 2.13% | activity, negative = inhibition [3] 5.58% | Potency [4] > 20.6 µM

COc1ccc(-c2nc3n(c2Br)CCC3)cc1
inactive: activity change, negative = inhibition [1] -3.45% | activity change, negative = inhibition [2] 1.51% | activity, negative = inhibition [3] 0.643% | Potency [4] > 20.6 µM

O=C(Nc1ccc(Cl)cn1)C1CCCN1S(=O)(=O)c1ccccc1 (stereo not given)
inactive: activity change, negative = inhibition [1] -9.31% | activity change, negative = inhibition [2] -4.11% | activity, negative = inhibition [3] -6.7% | Potency [4] > 20.6 µM

O=C(c1cncc(Br)c1)N1CCCc2ccccc21
inactive: activity change, negative = inhibition [1] 2.83% | activity change, negative = inhibition [2] -6.51% | activity, negative = inhibition [3] -1.14% | Potency [4] > 20.6 µM

CC(=O)[C@H]1CC[C@H]2[C@@H]3CCC4=CC(=O)CC[C@]4(C)[C@H]3[C@H](O)C[C@]12C
inactive: activity change, negative = inhibition [1] -0.48% | activity change, negative = inhibition [2] 2.54% | activity, negative = inhibition [3] 2.53% | Potency [4] > 20.6 µM

Brc1ccc2c(c1)CNc1c(ncnc1N1CCOCC1)O2
inactive: activity change, negative = inhibition [1] -1.29% | activity change, negative = inhibition [2] -6.94% | activity, negative = inhibition [3] -3.65% | Potency [4] > 20.6 µM

CCCOc1ccc(CSC(CC(=O)O)C(=O)O)cc1 (stereo not given)
inactive: activity change, negative = inhibition [1] 4.79% | activity change, negative = inhibition [2] 13.3% | activity, negative = inhibition [3] 6.22% | Potency [4] > 20.6 µM
